A selection: hits, their analogues and other compounds. The true share with any hit is near 6.9%.
Beta cell apopt: beta cell apoptosis inhibition | INS-1E cytokine-induced death, ATP luminescence, 48 h; percent of positive-control rescue, neutral wells zero | protection from apoptosis, % (no concentration beside the values) | 0.8% of 300,000 active;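 active means Every replicate reaches about 75%, or at least half do and their mean reaches it too, limit read from the data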;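 further: 0% = cytokine-treated negative control wells and 100% = positive control rescue; higher means more ATP so stronger rescue from cytokine killing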
SKKanGAS inh: SKKanGAS growth inhibition | S. pyogenes SKKanGAS, kanamycin growth, BacTiter-Glo, 6 h | inhibition, % at 7.5 µM | 1.3% of 300,000 active;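 active means mean replicate score, as percent of positive control median, at least 50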;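 further: strain carries kanamycin resistance gene driven by streptokinase promoter and grows in 40 µg/ml kanamycin; loss of luminescence reflects streptokinase promoter inhibition or plain growth inhibition; 0% = median of DMSO wells and 100% = positive control at its reference dose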
CSC inhib: cancer stem cell inhibition. cancer stem cell-like cells viability, luminescence. inhibition, % at 7.5 µM. 1.1% of 300,000 active; in the data active means inhibition above about 75%; tested in HMLE shEcad cells
Mdm2 MdmX PPI: human Mdm2/MdmX binding inhibition. O15151+Q00987. SaOS-2 split-luciferase Mdm2/MdmX complementation, luminescence. inhibition, % at 8 µM. 3% of 330,000 active. AID 485346;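 active means inhibition of at least 50% at 8 µM in the primary screen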
MPTP inh: blocks calcium-induced mitochondrial swelling; isolated mouse mitochondria, Ca2+ swelling absorbance, 30 min; inhibition, % at 10 µM; 1.4% of 360,000 active;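 active means inhibition of 50% or more, scaled per plate between neutral and stimulator controls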;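 further: 0% = DMSO wells given calcium and 100% = 1 mM EGTA wells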
GRIN3A LBD mod: modulators (binders) of human NR3A ligand-binding domain. AID 1259313. Tm shift relative to glycine control, % at 25 µM. NR3A LBD differential scanning fluorimetry, Tm shift; 0% = protein alone, 100% = glycine-bound protein. 2.5% of 340,000 active;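 active means melting temperature shift of at least 10% of the positive control shift, at one fixed dose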
An asterisk follows results filed as active; . = no result shown; ! = not confirmed by another sample.

SMILES	Beta cell apopt	SKKanGAS inh	CSC inhib	Mdm2 MdmX PPI	MPTP inh	GRIN3A LBD mod
CC(C)(C)NC(=O)/C(=C\C=C\c1ccccc1)NC(=O)c1ccc([N+](=O)[O-])cc1	1.5	-9.5	15.6	13.5	9.4	14.7*
Cc1ccc(C)c(-c2cc(C(=O)Nc3cccnc3)c3ccccc3n2)c1	22.8	0.7	-5.4	3.5	0.4	11.1*
CCOc1ccc(-n2nc3ccc(NC(=O)c4ccc5c(c4)OCCO5)cc3n2)cc1	34.9	-0.5	12.7	36.5	3.0	19.0*
COc1ccc(C(CNC(=O)c2oc3ccc(C)cc3c2C)N2CCCCC2)cc1 (stereo not drawn)	.	-5.6	.	19.9	2.2	0.1
Cc1ccc(C(C(=O)NCc2ccco2)N(Cc2ccco2)C(=O)CNC(=O)c2ccco2)cc1 (stereo not drawn)	-1.1	-21.4	-9.5	-11.2	1.1	5.1
CCCCOc1ccc(S(=O)(=O)N2CCN(c3ccc(N4CCN(CC)CC4)nn3)CC2)cc1	.	-13.3	94.7*	34.2	-3.1	1.2
COCCCNc1nc(-c2ccncc2)nc2ccccc12	-5.4	-0.9	-11.6	11.3	-2.9	0.7
O=C1C=C(Nc2ccccc2)C(=O)c2ccccc21	83.5*	12.1	51.5	-70.2	1.3	-1.8
COc1ccc(Cl)cc1NC(=O)CSc1nnc(C)c(=O)n1N	-7.5	0.5	-2.8	1.5	-1.5	12.6*
CC1CN(C(=O)CN(C)S(=O)(=O)c2ccc3ccccc3c2)CC(C)O1 (stereo not drawn)	1.2	-3.3	9.7	7.6	0.6	1.3
COc1ccccc1C1CC(=O)Oc2c(C(C)C)ccc(C)c21 (stereo not drawn)	.	.	.	-4.8	0.8	0.3
O=C(CSc1ccc(-c2nc3ccccc3[nH]2)cn1)Nc1ccc(S(=O)(=O)NC2CC2)cc1	6.7	19.6	-6.0	6.0	0.9	20.7*
CN1C(=O)Cc2cc(S(=O)(=O)N3CCN(c4cccc(C(F)(F)F)c4)CC3)ccc21	-2.5	-2.2	13.8	2.7	1.0	24.3*
O=C(Nc1cccc(C(=O)Nc2ccc(Br)cc2)c1)c1ccccc1	13.0	24.3	4.8	-22.1	27.4	27.3*
COc1cc2cc(CN(Cc3cccs3)C(=S)Nc3ccccc3)c(=O)[nH]c2cc1OC	19.2	26.2	33.9	39.7	1.6	17.0*
CCCCCCc1cc2cc(-c3nnc(-c4cc(OC)c(OC)c(OC)c4)o3)c(=O)oc2cc1O	4.8	35.6	76.7*	10.4	.	-4.2
Oc1ccc(-c2c(-c3ccsc3)sc3ccccc23)cc1	-5.3	108.0*	4.5	-0.7	1.5	0.0
Cc1cccc(N=Nc2c(N)n[nH]c2-c2ccc(Cl)cc2)c1	-3.3	12.9	.	29.9	4.6	34.4*
Cn1cc(CN2CCCC(C(=O)Nc3cccc(-n4cccn4)c3)C2)cn1 (stereo not drawn)	-6.3	-1.1	-1.0	17.5	-3.2	-4.9
O=C(Nc1nnc(C2=COCCO2)o1)c1cccc(Br)c1	-8.4	99.6*	-5.2	17.2	-1.3	-3.7
Clc1ccc(N/N=C/c2cccnc2)cc1	-2.9	-4.1	84.6*	-3.1	3.3	9.7
Cc1onc(-c2ccccc2)c1C(=O)N1CCN(c2ncccc2C(F)(F)F)CC1	-2.1	-2.5	-8.3	11.7	-1.1	-2.5
Cc1cccc(NS(=O)(=O)c2c(C)[nH]c(C)c2C(=O)N2CCCC2)c1	-6.5	0.9	-14.5	7.5	-1.6	0.5
O=C(Nc1nnc(-c2cccnc2)o1)c1cccc(Cl)c1	-0.2	78.7*	33.1	15.4	-3.3	-3.0
O=C(NCc1ccco1)c1ccccc1NS(=O)(=O)c1cccs1	2.6	1.1	2.6	4.2	-1.9	0.3
SMILES	Beta cell apopt	SKKanGAS inh	CSC inhib	Mdm2 MdmX PPI	MPTP inh	GRIN3A LBD mod
NC(=O)CC[C@H](NC(=O)c1ccc(F)cc1)C(=O)OCC(=O)Nc1c(F)c(F)c(F)c(F)c1F	-3.9	-1.5	13.5	5.1	-1.5	11.5*
CCc1ccc(C(=O)Cn2ccsc2=N)cc1	16.3	5.8	-5.4	-157.2	0.5	39.4*
CCOC(=O)CN1C(=O)N[C@@H](c2cccc(C(F)(F)F)c2)[C@@H](C(=O)OC)[C@H]1C	3.1	7.4	12.1	-12.4	-0.7	0.3
Cc1nc(N2CCC(C)CC2)c2c(C)c(C(=O)Nc3ccccc3C(F)(F)F)sc2n1	0.8	58.2*	43.7	7.1	4.6	-3.4
O=C(Cc1ccc(Br)cc1)Nc1ccccc1Sc1ccccc1	.	-2.3	.	24.9	12.3	18.9*
O=C(Nc1ccn(CCCNC2CCN(Cc3ccccc3)CC2)c(=O)n1)OCc1ccccc1	.	.	.	.	0.4	.
O/C(=C\c1nc2ccccc2nc1/C=C(\O)c1ccccc1)c1ccccc1	.	8.9	37.6	-8.7	3.7	22.4*
COc1ccc(C(CCNCc2ccc(N(C)C)cc2)C(C)C)cc1 (stereo not drawn)	36.7	4.8	18.6	49.2	45.2	0.8
CCc1ccc(C=C2SC(=S)N(CCCC(=O)Nc3ccc(C(=O)O)cc3)C2=O)cc1	.	.	.	.	0.6	.
COc1cc(/C=C(\C#N)C(=O)NCC2CCCO2)ccc1O (stereo not drawn)	0.0	-1.5	-21.8	-13.0	1.0	-0.1
Cc1ccc(NC(=O)CN2C(=O)S/C(=C/c3ccc(-c4cc(C(=O)O)ccc4C)o3)C2=O)cc1C	6.5	84.5*	.	4.8	3.3	4.0
COc1ccc(NC(=O)CCNS(=O)(=O)c2cc(Br)cnc2N)cc1OC	1.1	-4.9	-18.4	15.7	0.1	2.9
CCOC(=O)c1ccc(-c2c(-c3ccccc3OC)oc3ccccc23)cc1F	0.8	.	20.9	28.5	2.1	0.6
O=c1nc(-c2ccccc2)c2ccccc2[nH]1	9.3	-1.0	-10.8	14.4	-1.4	12.3*
Cc1ccc2[nH]c3nc(N/N=C/c4cccc(O)c4)nnc3c2c1	-3.1	2.7	80.8*	20.1	0.3	10.3*
Oc1ccc(Nc2nc(-c3ccc(O)cc3)cs2)cc1	23.6	5.9	29.9	-6.1	-1.5	12.1*
O=[N+]([O-])c1ccc(-c2n(-c3ccccn3)c3ccccc3[n+]2-c2ccccn2)cc1	0.9	-8.0	-4.9	12.0	0.1	0.9
O=C(c1ccc(Cl)cc1)N1CCN(c2cccc3[nH]ccc23)CC1	.	4.3	34.7	6.3	1.2	15.4*
COc1ccc(Cl)cc1NC(=O)CN(C)C(=O)Cn1cnc2c1c(=O)n(C)c(=O)n2C	0.3	-4.0	0.8	-1.5	-0.8	1.3
Cc1ccc(C)c(CC(=O)N2CCCCC2c2cc(C(=O)Nc3ccc(F)c(Cl)c3)no2)c1 (stereo not drawn)	.	.	.	.	0.9	.
COc1ccc2c(=O)c3c(=O)n(-c4ccccc4)c(-c4ccc(C)cc4)nc3oc2c1	-7.2	23.4	-19.4	46.4	4.3	1.7
COc1ccc(-n2nc(C(=O)NCC(=O)NCCCN3CC(C)CC(C)C3)c3ccccc3c2=O)cc1Cl (stereo not drawn)	-11.9	8.7	-9.7	21.5	-0.5	0.6
O=C(NC1CCN(C(=S)NCCc2ccccc2)CC1)C1CCCCC1	3.2	-0.8	-8.7	3.3	-1.0	0.2
O=C(Nc1ccc2c(c1)Cc1ccccc1-2)c1ccco1	12.1	-8.4	9.8	-174.1	2.0	22.0*
CCCCCCCCC(=O)N/N=C/c1ccccn1	0.2	-9.3	19.8	9.1	0.8	1.4

High-throughput results from PubChem.
